Calls of active or inactive are those of the source. How the source made its calls: active means hit-call score of the fitted dose curve at least 0.9, where 1 is the maximum; inactive means score below 0.9.

What is called AC50 is the concentration giving half of the maximal activity seen.

Chain of Myc proto-oncogene protein (Homo sapiens) (P01106 whole entry, looked up): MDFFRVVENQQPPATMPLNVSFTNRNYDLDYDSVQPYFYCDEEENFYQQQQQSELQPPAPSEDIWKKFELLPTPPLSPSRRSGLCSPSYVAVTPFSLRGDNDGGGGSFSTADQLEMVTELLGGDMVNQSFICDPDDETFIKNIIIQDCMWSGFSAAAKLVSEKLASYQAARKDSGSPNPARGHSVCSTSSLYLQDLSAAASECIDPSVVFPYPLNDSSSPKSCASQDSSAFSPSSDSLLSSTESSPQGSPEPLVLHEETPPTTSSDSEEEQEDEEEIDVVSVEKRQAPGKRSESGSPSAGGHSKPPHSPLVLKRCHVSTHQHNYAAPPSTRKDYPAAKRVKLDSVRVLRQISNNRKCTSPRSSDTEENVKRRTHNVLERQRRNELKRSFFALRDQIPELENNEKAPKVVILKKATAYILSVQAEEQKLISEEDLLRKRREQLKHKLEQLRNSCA
Chain of Transcriptional activator Myb (Homo sapiens) (P10242 whole entry, looked up): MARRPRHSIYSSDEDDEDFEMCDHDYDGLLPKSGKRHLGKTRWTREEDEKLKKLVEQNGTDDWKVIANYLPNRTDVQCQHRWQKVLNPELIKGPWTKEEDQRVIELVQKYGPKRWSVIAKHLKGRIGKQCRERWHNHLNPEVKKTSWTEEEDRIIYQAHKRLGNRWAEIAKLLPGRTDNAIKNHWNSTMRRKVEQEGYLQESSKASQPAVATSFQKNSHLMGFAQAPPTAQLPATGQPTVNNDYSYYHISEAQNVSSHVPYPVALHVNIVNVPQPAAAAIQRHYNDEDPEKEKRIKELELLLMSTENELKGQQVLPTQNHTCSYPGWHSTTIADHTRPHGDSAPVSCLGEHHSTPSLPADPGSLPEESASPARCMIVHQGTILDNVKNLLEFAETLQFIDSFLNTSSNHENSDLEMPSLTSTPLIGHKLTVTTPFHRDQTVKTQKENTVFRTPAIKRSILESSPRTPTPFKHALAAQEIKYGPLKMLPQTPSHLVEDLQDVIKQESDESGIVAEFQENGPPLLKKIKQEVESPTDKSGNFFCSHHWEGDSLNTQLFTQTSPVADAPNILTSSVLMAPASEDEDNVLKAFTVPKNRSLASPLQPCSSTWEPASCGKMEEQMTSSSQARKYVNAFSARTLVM

The first experiment addresses Transcriptional activator Myb (Homo sapiens) (UniProt P10242). Nature of the experiment: ATG_Myb_CIS: Attagene CIS-FACTORIAL HepG2 Assay for human Myeloblastosis (Myb) Proto-Oncogene Transcription Factor (AID 2282986). Particulars: HepG2 Attagene CIS-FACTORIAL Myb reporter transcription; actives raise or lower the signal. The essentials:
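Multiplexed cis-reporter system in HepG2: transient transfection, 24 h treatment, mRNA readout by RT-PCR and capillary electrophoresis. Both increases and decreases are scored versus DMSO negative control.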
In the case of `CCOP(=S)(Oc1ccc([N+](=O)[O-])cc1)c1ccccc1` (stereo not given), the call was inactive.

For the molecule `COP(=O)(O)OC`, the call was inactive.

On to `N#Cc1ccc(O)cc1`, for which the molecule was classed as inactive.

Take `C=CC(=O)OCC(F)(F)C(F)F`: the molecule was called inactive.

For the molecule `O=C(O)C(F)(OC(F)(F)C(F)(F)C(F)(F)F)C(F)(F)F` (stereo not given), the call was inactive.

Turning to `O=P(OCC(Br)CBr)(OCC(Br)CBr)OCC(Br)CBr` (stereo not given), the call was inactive.

`CC(O)C#N` (stereo not given): the molecule was called inactive.

For the molecule `O=NN1CCCC1`, the molecule was called inactive.

For the molecule `N#Cc1cc([N+](=O)[O-])ccc1N`, the result was inactive.

On to `Cc1cc(C)c(C(=O)P(=O)(c2ccccc2)c2ccccc2)c(C)c1`, for which the AC50 was 62.4 µM (active).

Turning to `O=c1ssc(Cl)c1Cl`, the outcome was inactive.

In the case of `CCOC(=O)c1ccccc1C(=O)OCC`, the call was inactive.

For `CCOP(=S)(OCC)SCSc1ccc(Cl)cc1`, the molecule was classed as inactive.

Take `OCC(F)(F)OC(F)(F)C(F)(F)OC(F)(F)C(F)(F)OC(F)(F)CO`: the call was inactive.

As for `COC(N)=O`, the molecule was classed as inactive.

As to `COP(N)(=S)OC`, the molecule was called inactive.

As to `CC(C)(C)c1ccc(O)cc1`, the molecule was called inactive.

As to `FC(F)(F)C(F)(C(F)(F)F)C(F)(F)C(F)(F)CC1CO1` (stereo not given), the result was inactive.

For `C/C(=N\NC(=O)Nc1cc(F)cc(F)c1)c1ncccc1C(=O)O`, the molecule was called inactive.

Consider `COCCOCCO`, for which the call was inactive.

Regarding `O=C(CBr)OCc1ccccc1`, the call was inactive.

Turning to `Clc1ccc(Oc2ccccc2)cc1`, the result was inactive.

Take `CCCCOCC1CO1` (stereo not given): the molecule was called inactive.

As for `OCC1CO1` (stereo not given), the call was inactive.

Consider `CCCCC(CC)COC(=O)c1c(Br)c(Br)c(Br)c(Br)c1C(=O)OCC(CC)CCCC` (stereo not given), for which the molecule was classed as inactive.

`Oc1ccc(I)cc1`: the molecule was called inactive.

For `NNC(N)=S`, the call was inactive.

Regarding `ClC(Cl)(Cl)c1ccccc1`, the molecule was classed as inactive.

Turning to `CC(C)CBr`, the molecule was classed as inactive.

For the molecule `CC1=C(C(=O)Nc2ccccc2)S(=O)(=O)CCO1`, the outcome was inactive.

As to `C=CC(=O)OCC(CC)(COC(=O)C=C)COC(=O)C=C`, the molecule was called inactive.

For the molecule `O=S(=O)(c1ccc(O)cc1)c1ccc(O)cc1`, the outcome was inactive.

For `CCOc1ccc(C(C)(C)COCc2cccc(Oc3ccccc3)c2)cc1`, the call was inactive.

Consider `CCOS(=O)(=O)OCC`, for which the molecule was classed as inactive.

Turning to `c1ccc(OP(Oc2ccccc2)Oc2ccccc2)cc1`, the molecule was called inactive.

As for `ClC(Cl)c1ccccc1`, the molecule was called inactive.

Take `Nc1ccc([N+](=O)[O-])cc1Cl`: the molecule was classed as inactive.

For the molecule `C=C(C)C(=O)OCC1CO1` (stereo not given), the molecule was called inactive.

As for `Cc1ccc(O)cc1C`, the outcome was inactive.

Test system in the next experiment: not listed separately
In words: ATG_NFI_CIS: Attagene CIS-FACTORIAL HepG2 Assay for human Nuclear Factor I (NFI) (AID 2282989). Particulars: HepG2 cis-regulatory reporter, NFI response element transcription; actives raise or lower the signal. The essentials: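 Transient MRTU transfection of HepG2 → 24 h chemical dosing → total RNA, oligo(dT) RT → PCR, 6-FAM primer extension, HpaI cut → capillary electrophoresis. Endpoint fitted bidirectionally relative to DMSO.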
Turning to `CCOP(=S)(Oc1ccc([N+](=O)[O-])cc1)c1ccccc1` (stereo not given), the molecule was called inactive.

Consider `COP(=O)(O)OC`, for which the outcome was inactive.

Regarding `N#Cc1ccc(O)cc1`, the result was inactive.

As for `C=CC(=O)OCC(F)(F)C(F)F`, the molecule was classed as inactive.

Take `O=C(O)C(F)(OC(F)(F)C(F)(F)C(F)(F)F)C(F)(F)F` (stereo not given): the molecule was classed as inactive.

With `O=P(OCC(Br)CBr)(OCC(Br)CBr)OCC(Br)CBr` (stereo not given), the result was inactive.

Turning to `CC(O)C#N` (stereo not given), the molecule was classed as inactive.

For `O=NN1CCCC1`, the molecule was classed as inactive.

On to `N#Cc1cc([N+](=O)[O-])ccc1N`, for which the outcome was inactive.

On to `Cc1cc(C)c(C(=O)P(=O)(c2ccccc2)c2ccccc2)c(C)c1`, for which the AC50 is 55.2 µM (active).

For the molecule `O=c1ssc(Cl)c1Cl`, the molecule was called inactive.

`CCOC(=O)c1ccccc1C(=O)OCC`: the call was inactive.

Regarding `CCOP(=S)(OCC)SCSc1ccc(Cl)cc1`, the molecule was classed as inactive.

Consider `OCC(F)(F)OC(F)(F)C(F)(F)OC(F)(F)C(F)(F)OC(F)(F)CO`, for which the call was inactive.

On to `COC(N)=O`, for which the molecule was classed as inactive.

With `COP(N)(=S)OC`, the result was inactive.

Turning to `FC(F)(F)C(F)(C(F)(F)F)C(F)(F)C(F)(F)CC1CO1` (stereo not given), the molecule was classed as inactive.

As for `C/C(=N\NC(=O)Nc1cc(F)cc(F)c1)c1ncccc1C(=O)O`, the call was inactive.

For the molecule `COCCOCCO`, the call was inactive.

Turning to `O=C(CBr)OCc1ccccc1`, the molecule was called inactive.

Turning to `Clc1ccc(Oc2ccccc2)cc1`, the molecule was called inactive.

Consider `CCCCOCC1CO1` (stereo not given), for which the call was inactive.

Turning to `OCC1CO1` (stereo not given), the call was inactive.

As to `CCCCC(CC)COC(=O)c1c(Br)c(Br)c(Br)c(Br)c1C(=O)OCC(CC)CCCC` (stereo not given), the result was inactive.

As for `Oc1ccc(I)cc1`, the result was inactive.

With `NNC(N)=S`, the molecule was called inactive.

With `ClC(Cl)(Cl)c1ccccc1`, the molecule was called inactive.

With `CC(C)CBr`, the result was inactive.

Take `CC1=C(C(=O)Nc2ccccc2)S(=O)(=O)CCO1`: the molecule was called inactive.

For the molecule `C=CC(=O)OCC(CC)(COC(=O)C=C)COC(=O)C=C`, the result was inactive.

For `O=S(=O)(c1ccc(O)cc1)c1ccc(O)cc1`, the result was inactive.

For the molecule `CCOc1ccc(C(C)(C)COCc2cccc(Oc3ccccc3)c2)cc1`, the result was inactive.

Take `CCOS(=O)(=O)OCC`: the molecule was classed as inactive.

As to `c1ccc(OP(Oc2ccccc2)Oc2ccccc2)cc1`, the result was inactive.

`ClC(Cl)c1ccccc1`: the outcome was inactive.

`Nc1ccc([N+](=O)[O-])cc1Cl`: the molecule was classed as inactive.

In the case of `C=C(C)C(=O)OCC1CO1` (stereo not given), the result was inactive.

Another experiment concerns the target Myc proto-oncogene protein (Homo sapiens) (UniProt P01106). In words: ATG_Myc_CIS: Attagene CIS-FACTORIAL HepG2 Assay for human Myelocytomatosis (Myc) Proto-Oncogene Transcription Factor (AID 2282990). Particulars: HepG2, Attagene cis-reporter transcription factor activity; actives raise or lower the signal. The procedure, abridged: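 Transiently transfected HepG2 cells bearing cis-promoter reporter units for endogenous transcription factors; 24 h exposure. Reporter mRNA measured by RT-PCR, 6-FAM primer extension, HpaI cut and capillary electrophoresis; bidirectional fit relative to DMSO.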
For the molecule `CCOP(=S)(Oc1ccc([N+](=O)[O-])cc1)c1ccccc1` (stereo not given), the outcome was inactive.

Turning to `COP(=O)(O)OC`, the molecule was called inactive.

Take `N#Cc1ccc(O)cc1`: the call was inactive.

As for `C=CC(=O)OCC(F)(F)C(F)F`, the molecule was called inactive.

Regarding `O=C(O)C(F)(OC(F)(F)C(F)(F)C(F)(F)F)C(F)(F)F` (stereo not given), the molecule was classed as inactive.

In the case of `O=P(OCC(Br)CBr)(OCC(Br)CBr)OCC(Br)CBr` (stereo not given), the molecule was classed as inactive.

For the molecule `CC(O)C#N` (stereo not given), the molecule was classed as inactive.

Turning to `O=NN1CCCC1`, the result was inactive.

On to `N#Cc1cc([N+](=O)[O-])ccc1N`, for which the result was inactive.

For the molecule `Cc1cc(C)c(C(=O)P(=O)(c2ccccc2)c2ccccc2)c(C)c1`, the AC50 was 49.1 µM (active).

With `O=c1ssc(Cl)c1Cl`, the AC50 is 33.4 µM (active).

Take `CCOC(=O)c1ccccc1C(=O)OCC`: the molecule was classed as inactive.

In the case of `CCOP(=S)(OCC)SCSc1ccc(Cl)cc1`, the result was inactive.

With `OCC(F)(F)OC(F)(F)C(F)(F)OC(F)(F)C(F)(F)OC(F)(F)CO`, the result was inactive.

For the molecule `COC(N)=O`, the outcome was inactive.

On to `COP(N)(=S)OC`, for which the result was inactive.

Regarding `CC(C)(C)c1ccc(O)cc1`, the call was inactive.

For the molecule `FC(F)(F)C(F)(C(F)(F)F)C(F)(F)C(F)(F)CC1CO1` (stereo not given), the result was inactive.

As to `C/C(=N\NC(=O)Nc1cc(F)cc(F)c1)c1ncccc1C(=O)O`, the call was inactive.

As to `COCCOCCO`, the molecule was classed as inactive.

With `O=C(CBr)OCc1ccccc1`, the molecule was called inactive.

In the case of `Clc1ccc(Oc2ccccc2)cc1`, the call was inactive.

Consider `CCCCOCC1CO1` (stereo not given), for which the outcome was inactive.

On to `OCC1CO1` (stereo not given), for which the outcome was inactive.

For the molecule `CCCCC(CC)COC(=O)c1c(Br)c(Br)c(Br)c(Br)c1C(=O)OCC(CC)CCCC` (stereo not given), the outcome was inactive.

Turning to `Oc1ccc(I)cc1`, the molecule was called inactive.

For the molecule `NNC(N)=S`, the outcome was inactive.

For `ClC(Cl)(Cl)c1ccccc1`, the result was inactive.

With `CC(C)CBr`, the call was inactive.

For the molecule `CC1=C(C(=O)Nc2ccccc2)S(=O)(=O)CCO1`, the call was inactive.

`C=CC(=O)OCC(CC)(COC(=O)C=C)COC(=O)C=C`: the molecule was called inactive.

Consider `O=S(=O)(c1ccc(O)cc1)c1ccc(O)cc1`, for which the molecule was classed as inactive.

On to `CCOc1ccc(C(C)(C)COCc2cccc(Oc3ccccc3)c2)cc1`, for which the molecule was called inactive.

Regarding `CCOS(=O)(=O)OCC`, the call was inactive.

`c1ccc(OP(Oc2ccccc2)Oc2ccccc2)cc1`: the result was inactive.

Regarding `ClC(Cl)c1ccccc1`, the outcome was inactive.

In the case of `Nc1ccc([N+](=O)[O-])cc1Cl`, the result was inactive.

Consider `C=C(C)C(=O)OCC1CO1` (stereo not given), for which the molecule was called inactive.

`Cc1ccc(O)cc1C`: the molecule was called inactive.

Source of the values: PubChem BioAssay (EPA / NIEHS).
